The record followed here is the supplement of paper PMC12636033.

± gives the standard deviation of the averaged measurements. Whole data set: some 33,000 sequences, median “E-score (rank enrichment, -0.5 to 0.5)” near -0.0075, cut for the highest 2% near 0.23. The entries come from a sample that favours the highest values as a whole.

The assay concerns WT Max(13-93) synthetic (M65Nle). Nature of the assay: PBM 8-mer E-score (E-score (rank enrichment, -0.5 to 0.5)); higher = stronger preferential binding. Here is the method:
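Protein binding microarray (universal PBM chip covering all 10-mers in fixed probe flanks) with chemically synthesized human Max(13-93) bHLH-LZ analogs (not full-length Max) bearing noncanonical residues (hArg, Tha, Aib, Nle at 65) and aromatic Cys staples. Read-out per 8-mer (and its reverse complement): E-score (rank-based enrichment, -0.5 to 0.5) and Z-score of median probe intensity.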
For ACGCATGG, the “PBM 8-mer E-score” value worked out at 0.243 ± 0.026.
The result for ATGGTCTA reads -0.0528 ± 0.067; that for AAATAACG, 0.26 ± 0.0036; that for GAAATATA, 0.219 ± 0.035.
Take GATGTCAA: the “PBM 8-mer E-score” value came to 0.0342 ± 0.06.
Turning to ACGGCGGC, the “PBM 8-mer E-score” value came to -0.238 ± 0.059.
On to ACGTGGCC, for which the “PBM 8-mer E-score” value worked out at 0.247 ± 0.0096.
The value for CGTTTTGA was -0.0368 ± 0.12; that for CTTTTTGC was 0.046 ± 0.063.
With CCGCAATC, the “PBM 8-mer E-score” value is -0.0997 ± 0.03.
Take CAGGACGG: the “PBM 8-mer E-score” value stood at -0.162 ± 0.092.
Consider GCTACGTA, for which the “PBM 8-mer E-score” value came out at 0.0754 ± 0.075.
Take ACGTGCCG: the “PBM 8-mer E-score” value is 0.206 ± 0.029.
Consider ACCATGCC, for which the “PBM 8-mer E-score” value was 0.00171 ± 0.051.
Turning to CCGTGTTC, the “PBM 8-mer E-score” value stood at 0.034 ± 0.081.
With GCGTCTCA, the “PBM 8-mer E-score” value was -0.13 ± 0.025.
Take GTGATAAA: the “PBM 8-mer E-score” value turned out to be 0.143 ± 0.05.
For ACAAAACG, the “PBM 8-mer E-score” value amounted to 0.152 ± 0.068.
Consider AGGGTGCC, for which the “PBM 8-mer E-score” value is -0.11 ± 0.043.
Regarding CATGCACG, the “PBM 8-mer E-score” value amounted to 0.186 ± 0.11.
On to ATATGATA, for which the “PBM 8-mer E-score” value is 0.302 ± 0.013.
Consider GAAGGAGC, for which the “PBM 8-mer E-score” value came out at -0.0442 ± 0.0094.
The value for CTAAATTA was 0.0753 ± 0.031.
With ACGGCCAT, the “PBM 8-mer E-score” value was -0.0405 ± 0.11.
Take ATAATGCA: the “PBM 8-mer E-score” value was 0.161 ± 0.072.
Consider CACGAGAA, for which the “PBM 8-mer E-score” value is 0.12 ± 0.075.
Regarding AGCAGAAG, the “PBM 8-mer E-score” value was -0.0139 ± 0.09.
CCGGCCAC: the “PBM 8-mer E-score” value is -0.164 ± 0.0042.
Turning to ATCCGTAG, the “PBM 8-mer E-score” value is -0.21 ± 0.046.
The value for AAGAGTAA was 0.0887 ± 0.095; that for ACTAACCT was 0.0869 ± 0.06.
For the sequence GTTCATTA, the “PBM 8-mer E-score” value came out at 0.113 ± 0.06.
Take CCGCAGAG: the “PBM 8-mer E-score” value came to -0.0777 ± 0.023.
The result for AACTACAC reads 0.282 ± 0.02; that for AAACACGG, -0.0068 ± 0.091.
CCTCCCCC: the “PBM 8-mer E-score” value came out at -0.0244 ± 0.2.
The result for ACGTTGTC reads 0.232 ± 0.011.
On to CACTACAG, for which the “PBM 8-mer E-score” value stood at -0.123 ± 0.011.
Regarding ACGAAAAA, the “PBM 8-mer E-score” value was 0.221 ± 0.056.
With ATCATATA, the “PBM 8-mer E-score” value came to 0.204 ± 0.012.
As for AAGGTCGG, the “PBM 8-mer E-score” value is -0.014 ± 0.081.
Consider CCCCGCCC, for which the “PBM 8-mer E-score” value turned out to be 0.369 ± 0.062.
On to CCTCAAAA, for which the “PBM 8-mer E-score” value turned out to be 0.192 ± 0.0034.
The value for CGTGTAAG was 0.113 ± 0.075; that for GTAGGTAA was 0.232 ± 0.042.
Regarding AGATGGAC, the “PBM 8-mer E-score” value amounted to -0.09113 ± 0.00061.
Consider GAATATAA, for which the “PBM 8-mer E-score” value was 0.179 ± 0.022.
On to CGACTTAG, for which the “PBM 8-mer E-score” value was -0.0474 ± 0.049.
Regarding CCATGTTA, the “PBM 8-mer E-score” value is 0.103 ± 0.095.
On to ATACGCAA, for which the “PBM 8-mer E-score” value turned out to be 0.241 ± 0.0012.
For the sequence AAAGGTGT, the “PBM 8-mer E-score” value turned out to be 0.103 ± 0.015.
On to ACGTGTCC, for which the “PBM 8-mer E-score” value turned out to be 0.243 ± 0.037.
Turning to CGTAACAA, the “PBM 8-mer E-score” value amounted to 0.136 ± 0.087.
Consider AAATATAT, for which the “PBM 8-mer E-score” value was 0.248 ± 0.032.
The value for GGACATTA was 0.0724 ± 0.14; that for CCGTGATC was -0.0695 ± 0.058; that for CCAGTGGG was -0.122 ± 0.16.
Consider GTTTCCAA, for which the “PBM 8-mer E-score” value is 0.0481 ± 0.061.
As to GGATGGAC, the “PBM 8-mer E-score” value amounted to 0.106 ± 0.062.
In the case of GAACACGC, the “PBM 8-mer E-score” value amounted to 0.105 ± 0.04.
The result for ACTACAAC reads 0.253 ± 0.024.
For the sequence ACTGCGCT, the “PBM 8-mer E-score” value came to 0.0213 ± 0.097.
In the case of CCGGCGTA, the “PBM 8-mer E-score” value is -0.17 ± 0.049.
The value for ATCTTTTG was 0.00161 ± 0.044.
As for AAATGCGA, the “PBM 8-mer E-score” value is -0.0159 ± 0.018.
Turning to GGTTCCTA, the “PBM 8-mer E-score” value came to -0.109 ± 0.046.
For AATAAAAC, the “PBM 8-mer E-score” value came out at 0.296 ± 0.056.
The result for CATGTGCA reads 0.321 ± 0.025; that for CGAGCTGC, -0.214 ± 0.048; that for ATGTTTCC, 0.225 ± 0.092.
With ACCCTTAC, the “PBM 8-mer E-score” value came out at 0.0907 ± 0.047.
Regarding AGACACCC, the “PBM 8-mer E-score” value worked out at -0.159 ± 0.022.
In the case of ACATGGCC, the “PBM 8-mer E-score” value is 0.232 ± 0.14.
Turning to CACATGCG, the “PBM 8-mer E-score” value was 0.29 ± 0.047.
Turning to ATGTCCAC, the “PBM 8-mer E-score” value was found to be 0.113 ± 0.011.
On to AAAAATTT, for which the “PBM 8-mer E-score” value is 0.14 ± 0.091.
For the sequence ACATGAAC, the “PBM 8-mer E-score” value is 0.0506 ± 0.02.
In the case of ATATAAAC, the “PBM 8-mer E-score” value came out at 0.249 ± 0.1.
CGCGAGAA: the “PBM 8-mer E-score” value was -0.0592 ± 0.072.
With AGTATACA, the “PBM 8-mer E-score” value was 0.155 ± 0.15.
The result for GATAATCA reads 0.253 ± 0.14; that for GCATGTAC, 0.197 ± 0.093; that for ACCACGCA, 0.104 ± 0.042.
On to ACTTAATA, for which the “PBM 8-mer E-score” value was 0.21 ± 0.015.
